Sampled rows, rich in hits. Any-hit rate of the full collection: about 15%.
TDP1 cell CPT: qHTS for Inhibitors of human tyrosyl-DNA phosphodiesterase 1 (TDP1): qHTS in cells in presence of CPT | chicken DT40 Tdp1-/-;hTDP1 cells + 20 nM CPT, ATP luminescence, 48 h | Potency, µM (highest dose often 46.2 µM), for inactives: at the highest dose activity change, negative = growth inhibition, most hits filed as inhibitors | hit rate 12% among 420,000 | AID 686979, 2013; further: nearly all actives have a fitted effect of over 55% in size
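Chicken DT40 Tdp1-/- cells complemented with human TDP1, 400 cells/well, exposed to compounds plus 20 nM camptothecin for at least 48 h at 37 C; viability read as ATP content by CellTiter-Glo luminescence.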
ALOX12 inh: Primary qHTS assay for inhibitors of human arachidonate 12S-lipoxygenase (ALOX12): Round 2; Potency, µM (doses to about 108 µM), for the others: at the top dose activity change, negative = inhibition, actives largely listed as inhibitors; purified 12hLO, xylenol orange hydroperoxide absorbance; hit rate 1.1% among 580,000; Polyunsaturated fatty acid lipoxygenase ALOX12 (Homo sapiens), P18054; AID 1671190, 2021
Target sequence (P18054 whole entry, looked up): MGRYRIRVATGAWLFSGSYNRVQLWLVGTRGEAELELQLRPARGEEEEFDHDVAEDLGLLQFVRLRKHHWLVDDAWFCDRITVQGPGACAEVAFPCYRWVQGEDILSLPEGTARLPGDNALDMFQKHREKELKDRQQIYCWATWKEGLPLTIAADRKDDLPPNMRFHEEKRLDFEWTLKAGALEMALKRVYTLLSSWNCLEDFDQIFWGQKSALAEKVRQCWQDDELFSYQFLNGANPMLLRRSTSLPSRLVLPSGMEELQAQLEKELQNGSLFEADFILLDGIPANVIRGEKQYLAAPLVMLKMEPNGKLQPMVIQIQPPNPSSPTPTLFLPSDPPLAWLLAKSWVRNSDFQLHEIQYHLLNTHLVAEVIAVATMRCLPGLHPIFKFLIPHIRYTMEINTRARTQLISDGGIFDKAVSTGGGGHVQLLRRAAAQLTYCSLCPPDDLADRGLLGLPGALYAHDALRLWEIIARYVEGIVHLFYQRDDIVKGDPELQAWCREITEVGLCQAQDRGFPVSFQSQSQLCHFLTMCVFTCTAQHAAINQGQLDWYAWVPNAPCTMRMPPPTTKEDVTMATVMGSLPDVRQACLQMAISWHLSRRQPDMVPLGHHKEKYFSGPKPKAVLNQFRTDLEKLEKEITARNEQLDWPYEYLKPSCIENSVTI
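Purified human 12hLO at 150 nM in 25 mM Hepes, 0.01% Triton X-100, pH 7.0, preincubated 15 min at room temperature with compound. Reaction started with 40 uM arachidonic acid, 30 min at room temperature. Hydroperoxide measured by Fe-xylenol orange, 573/405 nm absorbance ratio.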
DT40 TDP1 no CPT: qHTS for Inhibitors of human tyrosyl-DNA phosphodiesterase 1 (TDP1): qHTS in cells in absence of CPT; DT40 Tdp1-/- hTDP1 cells, no CPT, ATP luminescence, 48 h; Potency, µM (titrated, usually from 46.2 µM), inactives show top-dose activity change, negative = growth inhibition, most hits filed as inhibitors; hit rate 15% among 420,000; further: nearly all actives have a fitted effect of over 55% in size
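DT40 Tdp1-/-;hTDP1 cells, no CPT (DMSO vehicle only), 400 cells/well; compounds pin-transferred; ≥48 hr, 37 °C; CellTiter-Glo 30 min RT dark, luminescence read.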
RORg inh: qHTS for inhibitors of ROR gamma transcriptional activity | hit rate 5.4% among 310,000 | Drosophila S2 Gal4-RORgamma UAS-luciferase reporter, 20 h | Potency, µM (titrated, usually from 53.6 µM), for inactives: top-dose activity change, negative = inhibition, most hits filed as inhibitors | AID 2551, 2010; further: nearly all actives have a fitted effect of over 60% in size
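Read-out: Photinus luciferase luminescence; inhibitors lower reporter signal. Insect Schneider cells with Gal4-ROR gamma fusion under metallothionein promoter, UAS reporter; 700 uM final copper sulfate induction, 20 hr, ambient temperature.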
ELG1 DNA repair: qHTS screen for small molecules that inhibit ELG1-dependent DNA repair in human embryonic kidney (HEK293T) cells expressing luciferase-tagged ELG1. HEK293T ELG1-luciferase reporter, luminescence, 16 h; DNA damage induced by 5-fluorouridine. Potency, µM (titrated, usually from 46.1 µM), for the others: at the highest dose activity change, negative = inhibition, usual class: inhibitors. hit rate 2.3% among 330,000. AID 504467, 2011; further: nearly all actives have a fitted effect of over 55% in size
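Cells (2,000 per well) received 5-fluorouridine plus test compound or DMSO and were incubated 16 hr at 37 °C, 5% CO2. Luciferase activity was read by luminescence 30 min after ONE-Glo addition; signal suppression marked inhibition of damage-induced ELG1 function.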
VP16 counter: VP16 counterscreen qHTS for inhibitors of ROR gamma transcriptional activity | Drosophila S2 Gal4-VP16 UAS-luciferase, luminescence, 20 h | Potency, µM (highest dose often 53.6 µM), for the others: top-dose activity, negative = inhibition, usual class: inhibitors | hit rate 3.5% among 310,000;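 further: Gal4-VP16 expression switched on by copper sulfate through the metallothionein promoter; nearly all actives have a fitted effect of over 50% in size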
An asterisk follows results filed as active; ? = inconclusive; . = not tested or not shown; [ ] = another dose, or the depositor's remark. The call rests on the fitted dose curve; in most records, active means well fitted curve in the direction sought with a large enough effect; inconclusive means small, poorly fitted or top-dose-only effect, or another doubt; inactive means no such curve, though single readings can be large; an effect the other way counts as inactive or inconclusive. On the % scale 0 is the no-effect control and ±100 the full control effect; potency means the concentration at half of the fitted maximal effect.

SMILES	TDP1 cell CPT	ALOX12 inh	DT40 TDP1 no CPT	RORg inh	ELG1 DNA repair	VP16 counter
CCOC(=O)c1cc(-c2ccccc2)n(CC(=O)NCc2ccccc2)c1C	?	-6.4%	?	.	.	.
O=C(O)C(c1c[nH]c2cc(Cl)ccc12)N1CCN(C(c2ccccc2)c2ccccc2)CC1 (stereo not drawn)	.	7.94µM*	.	.	.	.
Cc1ccc(C(=O)N(Nc2nc3ccccc3s2)C(=O)c2ccc(C)cc2)cc1	-20.4%	-3.2%	?	8.91µM*	26.4%	11.2µM*
Cc1ccc(-c2nc(CSc3nnc(NCc4ccccc4)s3)co2)cc1	.	9.9%	.	.	.	.
CCCc1nnc(NS(=O)(=O)c2ccccc2)s1	?	-3.3%	-7.1%	-22.8%	14.0%	3.2%
Cc1ccc(NC(=O)C2CCCCC2)cc1	.	2.7%	.	.	.	.
CCOc1ccc(CCNC(=O)c2cccn2-c2nnc(N3CCCC3)s2)cc1OCC	.	1.1%	.	.	.	.
CCN(CC)C(=O)c1ccc(-c2nnc3ccc(NC(=O)C4CC4)cn23)cc1	.	-0.6%	.	.	.	.
COC(=O)CC1(C(=O)OC)Oc2ccc(Br)cc2C(=O)N1c1ccc(Br)cc1Cl (stereo not drawn)	5.8µM*	10.2%	4.11µM*	?	23.1µM*	?
COc1ccc2nc(NC(=S)N(C)C)sc2c1	4.61µM*	7.94µM*	4.61µM*	28.8%	?	-27.1%
N#C/C(=C\c1ccc[nH]1)C(=O)NC1CC1	2.2%	7.9%	-9.3%	5.3%	-0.5%	10.1%
CCOC(=O)[C@]12CCCC=C1N(Cc1ccc3c(c1)OCO3)C(=O)[C@H](CC(=O)NCc1cccc(C(F)(F)F)c1)C2	?	-12.5%	16.4µM*	.	.	.
CCCOc1ccc2c(C)c(CC(=O)OC)c(=O)oc2c1	?	-28.1%	10.3µM*	26.4%	?	4.8%
COCCNC(=O)CN(c1ccc(C)cc1)S(=O)(=O)c1ccccc1	9.6%	-5.6%	-14.1%	-4.1%	12.6%	-4.1%
Cc1ccccc1N1CCN(Cc2c[nH]c3ccccc23)CC1	3.66µM*	?	6.51µM*	-28.8%	-20.1%	7.0%
COc1cc(NC(=O)CSc2ncnc3nc[nH]c23)cc(OC)c1	.	7.0%	.	.	.	.
c1ccc(Oc2nnc(-c3cccs3)c3ccccc23)cc1	-2.1%	-16.0%	?	28.5%	-3.0%	15.6%
O=[N+]([O-])c1ccc(COc2cccc(CNc3ccc(F)cc3)c2)cc1	25.9µM*	-14.1%	13µM*	22.8%	12.6%	4.7%
COc1ccc2oc(-c3ccc(NC(=O)CC(C)C)cc3)nc2c1	.	3.2%	.	.	.	.
CSc1ccccc1NC(=O)CN(C)C(c1ccccc1)c1ccccc1	.	-6.1%	.	.	.	.
COC(=O)CC1(C(=O)OC)Oc2ccc(Br)cc2C(=O)N1c1cc(Cl)c(Cl)cc1Cl (stereo not drawn)	8.2µM*	9.6%	5.8µM*	?	16.4µM*	-19.8%
CC(C)Cn1c(N)c(C(=O)CSc2ccc3c(c2)OCCO3)c(=O)n(C)c1=O	4.11µM*	-6.4%	3.66µM*	?	7.31µM*	11.2µM*
CCOc1ccc(NC(=O)c2cc(C)nc3c2c(C)nn3-c2cccc(F)c2)cc1	1.5%	-25.4%	?	.	.	.
O=C(CCc1ncc(-c2ccc(Cl)cc2)o1)Nc1ccc(F)cc1F	.	-8.9%	.	.	.	.
C=CCNc1oc(COc2ccc(Br)cc2)nc1C#N	.	-17.4%	.	.	.	.
CCC/C=C/c1ccc(CN2C(C)C(=O)N(Cc3cn(CC4CCCCC4)nn3)CCS2(=O)=O)cc1 (stereo not drawn)	?	0.0%	20.6µM*	.	.	.

High-throughput results from PubChem BioAssay.
